# Reference: PubChem BioAssay (NCATS)
# Calls of active or inactive are those of the source. Calls come from the whole dose curve; as a rule, active = well fitted inhibition curve with a large enough effect; inconclusive = small, poorly fitted or top-dose-only effect; inactive = flat fitted curve, though single readings scatter.
# Target: DNA dC->dU-editing enzyme APOBEC-3G (Homo sapiens) (UniProt Q9HC16)
# Assay: qHTS for inhibitors of Vif-A3G interactions: Validation (AID 588379); note: 0% is about no effect
# Settings: Vif-A3G protein interaction assay; series mostly up to 46.1 µM; activity change, negative = inhibition: at the top concentration
# Outline: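 Yellow fluorescence (Ex 488, Em 500-530) of Vif-coexpressing HeLa A3G-eYFP cells, scanned by Acumen cytometer, reports blocked A3G degradation. Cells plated at 700/well overnight at 37 deg C before compound addition, then a further overnight compound incubation at 37 deg C.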
# DNA dC->dU-editing enzyme APOBEC-3G (Homo sapiens), sequence (Q9HC16 whole entry, looked up): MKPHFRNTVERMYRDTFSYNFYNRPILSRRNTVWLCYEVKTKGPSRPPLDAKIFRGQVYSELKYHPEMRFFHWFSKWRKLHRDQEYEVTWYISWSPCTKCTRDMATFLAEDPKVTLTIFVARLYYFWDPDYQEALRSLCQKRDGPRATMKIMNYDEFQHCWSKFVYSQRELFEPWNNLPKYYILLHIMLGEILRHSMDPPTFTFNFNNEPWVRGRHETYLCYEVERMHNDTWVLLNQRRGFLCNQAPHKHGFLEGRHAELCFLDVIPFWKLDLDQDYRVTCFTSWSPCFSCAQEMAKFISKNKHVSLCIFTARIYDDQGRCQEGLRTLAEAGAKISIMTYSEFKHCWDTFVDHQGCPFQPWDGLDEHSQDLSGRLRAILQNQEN
row,SMILES,"activity change, negative = inhibition"
1,Cc1scc2c1N(C(=O)CN1CCN(C)CC1)c1ccccc1NC2=O,-2.53% (inactive)
2,Brc1c(NC2=NCCN2)ccc2nccnc12,0.553% (inactive)
3,O=C1CC2(CCCC2)CC(=O)N1CCCCN1CCN(c2ncccn2)CC1,-0.287% (inactive)
4,CCCCNc1c(C(=O)OCC)c(C)nc2c1cnn2CC,-2.04% (inactive)
5,CCN1CCC[C@H]1CNC(=O)c1c(O)c(Cl)cc(Cl)c1OC,1.44% (inactive)
6,COc1ccc([C@@H]2Sc3ccccc3N(CCN(C)C)C(=O)[C@@H]2OC(C)=O)cc1,-7.45% (inactive)
7,CCn1nc(C(=O)O)c(=O)c2cc3c(cc21)OCO3,-3.48% (inactive)
8,NC(N)=NC(=O)Cc1c(Cl)cccc1Cl,-1.71% (inactive)
9,N[C@@H](COP(=O)(O)O)C(=O)O,-3.4% (inactive)
10,CCOC(=O)c1cnc2c(cnn2CC)c1NN=C(C)C,0.144% (inactive)
11,CN(C(=O)CCCOc1ccc2[nH]c(=O)ccc2c1)C1CCCCC1,0.0102% (inactive)
